Inhibition data for one compound are collected here from PubChem BioAssay AID1026 (Columbia University Molecular Screening Center, 2008).

This assay addresses Bifunctional epoxide hydrolase 2 (Homo sapiens) (UniProt P34913). Kind of assay: sEH inhibitor concentration-response potency, dose response, biochemical, human sEH, fluorescence, Infinite200 (AID 1026). The following applies: recombinant human sEH, fluorogenic substrate, at 0.2 µM, hits give high values.

Unmarked numbers belong to inactive results. No rule for the calls is given here.

Sequence of Bifunctional epoxide hydrolase 2 (Homo sapiens) (P34913 whole entry, looked up): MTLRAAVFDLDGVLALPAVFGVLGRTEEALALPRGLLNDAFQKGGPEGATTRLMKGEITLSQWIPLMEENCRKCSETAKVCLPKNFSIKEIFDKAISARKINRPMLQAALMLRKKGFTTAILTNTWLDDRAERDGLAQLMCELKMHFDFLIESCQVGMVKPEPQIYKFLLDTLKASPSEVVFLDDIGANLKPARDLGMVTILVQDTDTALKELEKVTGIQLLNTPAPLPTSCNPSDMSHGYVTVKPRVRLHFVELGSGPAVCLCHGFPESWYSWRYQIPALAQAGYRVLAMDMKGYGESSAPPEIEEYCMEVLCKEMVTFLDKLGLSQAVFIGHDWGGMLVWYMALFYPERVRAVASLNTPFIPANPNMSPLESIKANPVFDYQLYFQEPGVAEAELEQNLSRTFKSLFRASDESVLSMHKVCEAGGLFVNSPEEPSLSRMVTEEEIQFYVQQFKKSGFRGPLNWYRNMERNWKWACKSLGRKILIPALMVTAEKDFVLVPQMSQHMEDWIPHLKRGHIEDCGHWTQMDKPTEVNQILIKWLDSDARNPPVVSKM

`CC(Cc1ccccc1)NC(=O)NC(C)Cc1ccccc1` (stereo unspecified): the inhibition is 71.6%.

Broadly, the inhibition is the share of the control response that was lost under treatment.
